# Reference: PubChem BioAssay (NCATS)
# “And” between values parts separate entries of the source, which are not always exact repeats. Identical values can stand only once. Records with an inconclusive call do not appear. Entries that show only a call come without a potency. Unmarked numbers belong to inactive results. The source made the active and inactive calls. Calls come from the whole dose curve; as a rule, active = well fitted inhibition curve with a large enough effect; inconclusive = small, poorly fitted or top-dose-only effect; inactive = flat fitted curve, though single readings scatter.
# Legend:
# Assay in all cases: Cytotoxic Profiling of Annotated Libraries Using Quantitative High-Throughput Screening (AID 1296008); note: nearly all actives have a fitted effect of over 60% in size
# Conditions in all cases: Five cell lines viability, CellTiter-Glo ATP luminescence, 48-72 h; max response: active compounds read low
# [1] = tested on: CRL-7250
# Method in brief: (§1)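 Compounds were pin-transferred onto cells and incubated 48 or 72 hr at 37 degree Celsius, 95% humidity. CellTiter-Glo was added, plates sat 10 min at room temperature, then ATP-coupled luminescence was imaged as the viability read-out.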
# [2] = tested on: HEK293
# Method in brief: as §1
# [3] = tested on: HaCat
# Method in brief: as §1
# Potency is the fitted concentration of half-maximal effect.
structure (smiles),measurement,setting,value
C=CC(C)(O)CC/C=C(\C)C(=O)OCC1OC(OC2CCC3(C)C(CCC4(C)C3CC=C3C5CC(C)(C)C(O)CC5(C(=O)O)CCC34C)C2(C)C)C(O)C(OC2OC(CO)C(O)C(OC3OC(CO)C(O)C(OC4OC(COC5OC(CO)C(O)C(O)C5O)C(O)C(O)C4O)C3O)C2O)C1O (configuration not stated),max response,[1],-1.92%
same,outcome,[2],inactive
same,max response,[3],2.14%
COC(=O)[C@H](OC(C)=O)[C@H]1C(C)(C)C(=O)[C@H]2CC3=C4CC(=O)O[C@@H](c5ccoc5)[C@]4(C)CCC3[C@@]1(C)C2=O (some centres not stated),max response,[1],-5.81%
same,outcome,[2],inactive
same,max response,[3],-1.64%
C/C(=C/CCC(CO)C1CCC2(C)C3CCC4C(C)(C)C(OC5OC(CO)C(O)C(O)C5O)CC(O)C45CC35CCC12C)COC1OC(CO)C(O)C(O)C1O (configuration not stated),outcome,[1],inactive
same,outcome,[2],inactive
same,max response,[3],-8.45%
COc1cc(COC2OC(CO)C(O)C(O)C2O)cc(OC)c1O (configuration not stated),outcome,[1],inactive
same,outcome,[2],inactive
same,outcome,[3],inactive
C[C@@H]1C(=O)O[C@H]2[C@H]1CC[C@@]1(C)C(=O)C=C[C@](C)(O)[C@H]21,outcome,[1],inactive
same,outcome,[2],inactive
same,outcome,[3],inactive
CCC/C=C/C(=O)O[C@H]1CC(C)(C)CC2[C@]13[C@H](O)O[C@@]21CCC2[C@@]4(C)CC[C@H](O[C@@H]5O[C@H](C(=O)O)[C@@H](O)[C@H](O[C@@H]6O[C@H](CO)[C@H](O)[C@H](O)[C@H]6O[C@@H]6O[C@@H](C)[C@H](O)[C@@H](O)[C@H]6O[C@@H]6OC[C@](O)(CO)[C@H]6O)[C@H]5O[C@@H]5O[C@H](CO)[C@H](O)[C@H](O)[C@H]5O)C(C)(C)C4CC[C@@]2(C)[C@]1(C)C[C@H]3OC(C)=O (some centres not stated),max response,[1],-6.81%
same,outcome,[2],inactive
same,outcome,[3],inactive
CCCCNC(=O)[C@@H]1Cc2ccccc2N1C(=O)[C@@H](N)CC,max response,[1],-0.785%
same,outcome,[2],inactive
same,outcome,[3],inactive
CC(=O)NC(CCC(=O)O)C(=O)NCCc1ccc(O)cc1 (configuration not stated),outcome,[1],inactive
same,outcome,[2],inactive
same,outcome,[3],inactive
Cn1c(=O)cc(N2CCCC(N)C2)n(Cc2ccccc2C#N)c1=O (configuration not stated),max response,[1],-7.54%
same,outcome,[2],inactive
same,max response,[3],0.732%
O=C(/C=C/c1ccc(O)cc1)OCC1=C[C@@H](O)[C@@H]2C=CO[C@@H](O[C@@H]3O[C@H](CO)[C@@H](O)[C@H](O)[C@H]3O)[C@H]12,max response,[1],-2.56%
same,outcome,[2],inactive
same,outcome,[3],inactive
CN(C)C/C=C/C(=O)Nc1ccc(C(=O)Nc2cccc(Nc3ncc(Cl)c(-c4c[nH]c5ccccc45)n3)c2)cc1,Potency,[1],164 nM (active) and 263 nM (active)
same,Potency,[2],186 nM (active)
same,Potency,[3],1.84 µM (active) and 1.05 µM (active)
COC(=O)[C@@]1(C)CC[C@]2(C(=O)O[C@@H]3O[C@H](CO)[C@@H](O)[C@H](O)[C@H]3O)CC[C@]3(C)C(=CCC4[C@@]5(C)CC[C@H](O[C@@H]6O[C@H](C(=O)O)[C@@H](O)[C@H](O)[C@H]6O)C(C)(C)C5CC[C@]43C)[C@@H]2C1 (some centres not stated),max response,[1],-18.2%
same,outcome,[2],inactive
same,max response,[3],-2.02%
COC1CC(=O)C23C(=O)NC(CC(C)C)C2C(C)C(C)=CC3/C=C(\C)CCC1O (configuration not stated),outcome,[1],inactive
same,outcome,[2],inactive
same,max response,[3],-17.4%
O=C1NCc2nc3ccccc3c(=O)n2C1Cc1c[nH]c2ccccc12 (configuration not stated),max response,[1],-3.24%
same,outcome,[2],inactive
same,max response,[3],1.57%
CC1(CCC(=O)O)C(=O)C=CC23CC4CC(OC4(C)C2O)C13 (configuration not stated),max response,[1],3.62%
same,outcome,[2],inactive
same,outcome,[3],inactive
O=C(O[C@H]1[C@@H]2C=CO[C@@H](O[C@@H]3O[C@H](CO)[C@@H](O)[C@H](O)[C@H]3O)[C@@H]2[C@@]2(CO)O[C@@H]12)c1ccc(O)cc1,max response,[1],1.96%
same,outcome,[2],inactive
same,outcome,[3],inactive
COc1cc(/C=C/C(=O)OC2CC(C)=C(C(=O)O)/C2=C/CO[C@@H]2O[C@H](CO)[C@@H](O)[C@H](O)[C@H]2O)ccc1O (some centres not stated),max response,[1],4.12%
same,outcome,[2],inactive
same,outcome,[3],inactive
CC(C)CC(=O)OC[C@H]1O[C@@](COC(=O)CC(C)C)(O[C@H]2O[C@H](CO)[C@@H](O)[C@H](O)[C@H]2OC(=O)CC(C)C)[C@@H](OC(=O)CC(C)C)[C@@H]1O,outcome,[1],inactive
same,outcome,[2],inactive
same,max response,[3],-5.25%
O=C(/C=C/c1ccc(O)c(O)c1)OCc1ccccc1O[C@@H]1O[C@H](CO)[C@@H](O)[C@H](O)[C@H]1O,max response,[1],-1.33%
same,outcome,[2],inactive
same,max response,[3],1.88%
